Measurements taken from PubChem BioAssay AID1159580 (chemical genetic matrix, 2015).
“And” between values parts separate entries of the source, which are not always exact repeats. Equal values may be shown once. About 2,000 (36%) of roughly 5,500 compounds were called active. Another 18% or so got no clear call; they are omitted. Rule as the data show it: active = normalized growth mostly below about 0.91 (no sharp cut-off); inconclusive = no clear call, values can overlap the other calls; inactive = mostly above about 0.92. The list shows a part of the results.

Assay: chemical genetic growth profiling, strain panel (AID 1159580);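 also: tested at 20 µM; growth read once vehicle control cultures reached saturation at 30 °C; 1 = growth at the plate median or of vehicle wells; lower values mean less growth of the strain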
Settings: S. cerevisiae deletion strains, growth OD

Measured: normalized growth

COc1ccc2c3c([nH]c2c1)C(C)=NCC3
inactive: locus YAL013W, strain DEP1, hits give low values 1.01 | locus YAL021C, strain ccr4, hits give low values 0.997 | locus YAL026C, strain drs2, hits give low values 1.02 | locus YAL030W, strain snc1, hits give low values 1.01 | locus YBL061C, strain skt5, hits give low values 1.01 | locus YBR009C, strain hhf1, hits give low values 0.989 | locus YBR021W, strain FUR4, hits give low values 1.01 | locus YBR023C, strain chs3, hits give low values 0.999 | locus YBR171W, strain sec66, hits give low values 1.01 | locus YBR229C, strain ROT2, hits give low values 1 | locus YBR231C, strain swc5, hits give low values 0.997 | locus YBR279W, strain paf1, hits give low values 1.01 | locus YCL016C, strain dcc1, hits give low values 1 | locus YCL029C, strain bik1, hits give low values 0.984 | locus YCL069W, strain vba3, hits give low values 1.01 | locus YCR088W, strain abp1, hits give low values 1.01 | locus YDL005C, strain med2, hits give low values 0.99 | locus YDL035C, strain GPR1, hits give low values 1.02 | locus YDL040C, strain nat1, hits give low values 0.986 | locus YDL074C, strain BRE1, hits give low values 1 | locus YDL101C, strain DUN1, hits give low values 1.01 | locus YDL134C, strain PPH21, hits give low values 1 | locus YDL185W, strain tfp1, hits give low values 0.975 | locus YDL192W, strain arf1, hits give low values 0.993 | locus YDR001C, strain nth1, hits give low values 1.02 | locus YDR069C, strain doa4, hits give low values 0.992 | locus YDR101C, strain arx1, hits give low values 0.986 | locus YDR137W, strain rgp1, hits give low values 1.01 | locus YDR150W, strain NUM1, hits give low values 1.01 | locus YDR159W, strain sac3, hits give low values 1 | locus YDR162C, strain NBP2, hits give low values 1 | locus YDR195W, strain ref2 0.954 | locus YDR297W, strain sur2, hits give low values 0.991 | locus YDR318W, strain mcm21, hits give low values 0.983 | locus YDR334W, strain swr1, hits give low values 1.01 | locus YDR335W, strain msn5, hits give low values 1.01 | locus YDR388W, hits give low values 0.983 | locus YDR392W, strain spt3, hits give low values 1.01 | locus YDR502C, strain sam2, hits give low values 0.989 | locus YEL003W, strain gim4, hits give low values 1 | locus YEL037C, strain rad23, hits give low values 1 | locus YEL061C, strain CIN8 (second series), hits give low values 1.03 | locus YEL061C, strain CIN8, hits give low values 1.01 | locus YER015W, strain faa2, hits give low values 0.988 | locus YER016W, strain bim1, hits give low values 1 | locus YER110C, hits give low values 0.981 | locus YER111C, strain swi4, hits give low values 0.993 | locus YER155C, strain BEM2 (second series), hits give low values 0.98 | locus YER155C, strain BEM2, hits give low values 1.01 | locus YER167W, strain BCK2, hits give low values 1.01 | locus YFR010W, strain ubp6, hits give low values 0.999 | locus YGL078C, strain dbp3, hits give low values 0.987 | locus YGL086W, strain mad1, hits give low values 0.991 | locus YGL167C, strain pmr1, hits give low values 0.993 | locus YGL173C, strain kem1, hits give low values 0.984 | locus YGL227W, strain vid30, hits give low values 1 | locus YGL240W, strain doc1, hits give low values 1.01 | locus YGL248W, strain PDE1, hits give low values 1 | locus YGL253W, strain hxk2, hits give low values 1.03 | locus YGR078C, strain PAC10, hits give low values 1 | locus YGR135W, strain pre9, hits give low values 0.988 | locus YGR229C, strain SMI1, hits give low values 1.03 | locus YGR252W, strain gcn5, hits give low values 0.963 | locus YHR013C, strain ard1, hits give low values 0.948 | locus YHR027C, strain rpn1, hits give low values 1.01 | locus YHR030C, strain SLT2, hits give low values 1.01 and 0.978 | locus YHR079C, strain IRE1 (second series), hits give low values 0.992 | locus YHR079C, strain IRE1, hits give low values 1 | locus YHR094C, strain hxt1, hits give low values 0.991 | locus YHR129C, strain ARP1, hits give low values 0.999 | locus YHR142W, strain chs7, hits give low values 1.01 | locus YHR200W, strain rpn10, hits give low values 0.982 | locus YIL066C, strain RNR3, hits give low values 1.01 | locus YIL073C, strain SPO22, hits give low values 1.03 | locus YIL125W, strain kgd1, hits give low values 0.988 | locus YIR030C, strain dcg1, hits give low values 0.988 | locus YJL092W, strain hpr5, hits give low values 1.02 | locus YJL095W, strain BCK1 (second series), hits give low values 1 | locus YJL095W, strain BCK1, hits give low values 1.02 and 0.991 | locus YJL115W, strain asf1, hits give low values 0.994 | locus YJL129C, strain trk1, hits give low values 1.02 | locus YJL134W, strain LCB3, hits give low values 1 | locus YJL154C, strain vps35, hits give low values 1 | locus YJL164C, strain tpk1, hits give low values 1 | locus YJL166W, strain qcr8, hits give low values 1 | locus YJL168C, strain set2, hits give low values 0.986 | locus YJL187C, strain SWE1 (second series), hits give low values 1.01 | locus YJL187C, strain SWE1, hits give low values 0.993 | locus YJR043C, strain POL32, hits give low values 0.982 | locus YJR066W, strain TOR1, hits give low values 0.929 | locus YJR075W, strain HOC1, hits give low values 1.01
